Results reported in PubChem BioAssay (EPA / NIEHS).
Inconclusive results are not listed. The source made the active and inactive calls. Rule for the calls, unless noted: active = hit-call score of the fitted dose curve at least 0.9, where 1 is the maximum; inactive = score below 0.9.

Assays:
[1] = CCTE_Harrill_HTTr_Viability_MCF7: CCTE's 6-hour Cell Viability Assessment for the High-Throughput Transcriptomics (HTTr) Platform, in MCF-7 cells cultured in DMEM + 10% fetal bovine serum, Harrill Lab (AID 2284010)
How it was run: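 PI exclusion, high-content imaging; 8-pt dilution series, 6 h exposure; bidirectional fit vs DMSO (neg. ctrl/baseline); gain of signal = loss of membrane integrity.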

[2] = CCTE_Harrill_HTTr_Apoptosis_MCF7: CCTE's 6-hour Apoptosis Assessment for the High-Throughput Transcriptomics (HTTr) Platform, in MCF-7 cells cultured in DMEM + 10% fetal bovine serum, Harrill Lab (AID 2284011)
How it was run: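 Cells are dosed with test chemicals at eight concentrations and imaged 6 hours later for caspase-3/7 activity using a green fluorogenic detection reagent. Activity is fitted in both directions against DMSO controls.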

[3] = CCTE_Harrill_HTTr_CellCount_MCF7: CCTE's Cell Proliferation Assessment for the High-Throughput Transcriptomics (HTTr) Platform, Harrill Lab (AID 2284012; active = hit-call score of the fitted dose curve at least 0.9, where 1 is the maximum;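 note: count of Hoechst-stained nuclei per well by high-content imaging in MCF-7 cells; cells exposed to compound for six hours; intended direction is loss of nuclei count meaning fewer cells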)
How it was run: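 Readout: Hoechst nuclear count by high-content imaging. MCF-7, 8-point dilution series, 6 h exposure. Bidirectional fit vs DMSO baseline.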

| Structure (SMILES) | outcome [1] | outcome [2] | outcome [3] |
| --- | --- | --- | --- |
| CCCCCCCCCCCCCCCC=O | inactive | inactive | inactive |
| CCOCCOC(=O)C=Cc1ccc(OC)cc1 | inactive | inactive | inactive |
| Nc1c(S(=O)(=O)O)cc(Nc2ccccc2)c2c1C(=O)c1ccccc1C2=O | inactive | inactive | inactive |
| CCCCOC(=O)/C=C/C(=O)OCCCC | inactive | inactive |  |
| CN1[C@@H]2CC[C@H]1CC(OC(=O)C(CO)c1ccccc1)C2 (stereo partly drawn) | inactive | inactive | inactive |
| CCCCCCCCOC(=O)c1ccccc1C(=O)O | inactive | inactive | inactive |
| CCOC(=O)[C@@H](C)Oc1ccc(Oc2cnc3cc(Cl)ccc3n2)cc1 | inactive | inactive |  |
| Nc1nc2nc[nH]c2c(=O)[nH]1 | inactive | inactive | inactive |
| CCOC(=O)c1ccccc1C(=O)O | inactive | inactive |  |
| CC1=CC(=O)C(C(C)C)CC1 (stereo not drawn) | inactive | inactive | inactive |
| C/C(=C\c1ccc(C(=O)O)cc1)c1ccc2c(c1)C(C)(C)CCC2(C)C | inactive | inactive | inactive |
| O=CO | inactive | inactive |  |
| CC(=O)C(=NNc1ccc(-c2ccc(NN=C(C(C)=O)C(=O)Nc3ccc(C)cc3C)c(Cl)c2)cc1Cl)C(=O)Nc1ccc(C)cc1C | inactive | inactive | inactive |
| NCCNCCNCCNCCN | inactive | inactive | inactive |
| Clc1ccc(-c2nc3sccn3c2/C=N/OCc2ccc(Cl)c(Cl)c2)cc1 | inactive | inactive |  |
| CCOc1ccc2ccccc2c1 | inactive | inactive | inactive |

| Structure (SMILES) | outcome [1] | outcome [2] | outcome [3] |
| --- | --- | --- | --- |
| C=O.C=O.C=O.C=O.C=O.[Fe] | inactive | inactive |  |
| CCCCCC1=C(C)CCC1=O | inactive | inactive | inactive |
| CO[Si](OC)OC | inactive | inactive | inactive |
| Cc1ccc2[nH]c3cc4c(=O)c5cc(C)ccc5[nH]c4cc3c(=O)c2c1 | inactive | inactive | inactive |
| CC(=O)C(O)O | inactive | inactive | inactive |
| NC[C@H](O)c1ccc(O)c(O)c1 | inactive | inactive | inactive |
| CC(=CC(C)(C)C)CC(C)(C)C | inactive | inactive | inactive |
| OCCC1CCCCN1 (stereo not drawn) | inactive | inactive |  |
| OCCS | inactive | inactive | inactive |
| CC1CN(c2cc3c(cc2F)c(=O)c(C(=O)O)cn3-c2ccc(F)cc2F)CCN1 (stereo not drawn) | inactive | inactive | inactive |
| O=c1cc(-c2ccccc2)oc2c1ccc1ccccc12 | inactive | inactive | inactive |
| COc1c2occc2c(OC)c2c(=O)cc(C)oc12 | inactive | inactive | inactive |
| O=C[C@H](O)[C@@H](O)[C@@H](O)CO | inactive | inactive | inactive |
| O=c1ccc2ccc(O)cc2o1 | inactive | inactive | inactive |
| CCCCN1C(=O)c2ccccc2C1=O | inactive | inactive |  |
| C=C1CCC2CC1C2(C)C (stereo not drawn) | inactive | inactive | inactive |
